Compound activity (PubChem)
Sampled rows, rich in hits. Any-hit rate of the full collection: about 19%.
TDP1 cell noCPT: qHTS for Inhibitors of human tyrosyl-DNA phosphodiesterase 1 (TDP1): qHTS in cells in absence of CPT | DT40 Tdp1-/- hTDP1 cells, no CPT, ATP luminescence, 48 h | Potency, µM (top dose mostly 46.2 µM), usual class: inhibitors | 420,000 compounds, 15% hits | AID 686978, 2013; note: nearly all actives have a fitted effect of over 55% in size
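Seeded 400 DT40-hTDP1 cells/well (vehicle DMSO, no 20 nM CPT); pinned compounds; ≥48 hr at 37 °C; CellTiter-Glo luminescence as viability measure.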
BCR signal inh: chronic active BCR signaling inhibition; Potency, µM (series often up to 46.1 µM), usual class: inhibitors; AID 493014; 340,000 compounds, 0.05% hits; ABC-DLBCL IkBa-CBG/CBR reporter, luminescence ratio, 4 h; active = well fitted inhibition curve with a large enough effect in the signal ratio, with a control signal flat, not every such curve was filed as active; inconclusive = small, poorly fitted or top-dose-only effect, or effect the other way, or a change in a side signal; the % refers to the signal ratio
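TMD8 ABC-DLBCL cells carrying doxycycline-inducible green luciferase fused to IkappaBalpha plus unfused red luciferase were exposed to compounds (up to 46 uM) for 4 hrs at 37C. Activity came from the overlap-corrected green/red luminescence ratio.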
MCF10A rerep: DNA re-replication induction in MCF 10a cells; Potency, µM (top dose mostly 46.1 µM), most hits filed as activators; MCF 10A DNA re-replication, Hoechst nuclear intensity, 48 h; 350,000 compounds, 2.9% hits; AID 624296; note: nearly all actives have a fitted effect of over 50% in size
SW480 rerep: inducers of DNA re-replication in SW480 colon cancer cells. SW480 DNA re-replication, Hoechst DNA content imaging, 48 h. Potency, µM (titrated, usually from 46.1 µM), most hits filed as activators. 340,000 compounds, 1.8% hits. AID 624297; note: nearly all actives have a fitted effect of over 55% in size
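DNA re-replication was detected as more nuclei of elevated Hoechst intensity after 48 hr exposure to compound (23 nL pinned per well of 250 cells).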
DT40 TDP1 CPT: growth inhibition of DT40 Tdp1-/-;hTDP1 cells with camptothecin (screen for TDP1 inhibitors). chicken DT40 Tdp1-/-;hTDP1 cells + 20 nM CPT, ATP luminescence, 48 h. Potency, µM (doses to about 46.2 µM), most hits filed as inhibitors. 420,000 compounds, 12% hits; note: nearly all actives have a fitted effect of over 55% in size
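Chicken DT40 Tdp1-/- cells stably complemented with human TDP1 were seeded at 400 cells/well in medium containing 20 nM camptothecin, exposed to pin-transferred compounds, and grown at 37 °C for at least 48 hr. Viability was read as ATP luminescence.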
IL1B secr inh: blocks inflammasome-driven IL-1 beta release. 360,000 compounds, 4.7% hits. activity change, % at 57.5 µM. THP-1 LPS/ATP IL-1B secretion, AlphaLISA, 16 h; active compounds read low. AID 743279; in the data active = activity change below about -50%; inconclusive = mostly about -30% to -49%
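Secreted IL-1B measured by AlphaLISA bead assay after 16 h compound exposure of THP-1 cells; compounds (final up to 57.5 uM) added 1 h before LPS (250 ng/mL) and ATP (1.25 mM) stimulation; lower signal means less secretion.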
Hits are given with their value; i = inactive; ? = inconclusive; nt = not tested or not shown; [ ] = remark or other dose. Unless noted, calls come from the whole dose curve; as a rule, active = well fitted curve in the direction sought with a large enough effect; inconclusive = small, poorly fitted or top-dose-only effect, or another doubt; inactive = no such curve, though single readings can be large; an effect the other way counts as inactive or inconclusive.

SMILES | TDP1 cell noCPT | BCR signal inh | MCF10A rerep | SW480 rerep | DT40 TDP1 CPT | IL1B secr inh
Cc1onc(-c2ccccc2)c1CNC(=O)Nc1cccc(Cl)c1 | ? | i | ? | i | ? | -66
Cc1cc(C)nc(NC(=O)c2cc(-c3ccc(C)s3)nc3ccccc23)c1 | 21µM | ? | ? | ? | ? | i
CCCCCn1c(C(C)NC(=O)c2ccccc2)nc2ccccc21 (configuration not stated) | i | nt | nt | nt | ? | nt
CNC(=O)c1ccc(=O)n(Cc2cccc(C(F)(F)F)c2)c1 | i | i | i | i | i | i
COc1ccc(NC(=O)c2sc3nc(-c4cccnc4)ccc3c2N)cc1 | i | i | ? | 15µM | i | i
CC(=O)N/N=C(\C)c1ccc2c(c1)OCCO2 | i | i | i | i | i | i
CCc1cccc(CC)c1NC(=O)CN1C(=O)C(=O)c2ccccc21 | 3.3µM | nt | nt | nt | 5.2µM | nt
O=C1C=C(OCCF)CC(c2ccc(Br)cc2)O1 (configuration not stated) | i | nt | nt | nt | i | i
O=C([C@H]1O[C@@H](n2ccc(=O)[nH]c2=O)[C@H](O)[C@@H]1O)N1CCN(c2ccc(Cl)cn2)CC1 | i | nt | nt | nt | i | i
CCc1ccc(NC(=O)CSc2nc3ccccc3nc2N2CCCC2)cc1 | 4.6µM | i | ? | i | 10µM | i
Cc1ccc([N+](=O)[O-])cc1S(=O)(=O)Nc1cccc(S(=O)(=O)NC2=NCCC2)c1 | i | i | i | i | i | i
CN(C(=O)c1cccc(NC(=O)Cc2ccc(NC(=O)C3CCN(S(=O)(=O)c4cccc([N+](=O)[O-])c4)CC3)cc2)c1)C1CCCC1 | ? | nt | ? | ? | ? | i
O=C(CSc1nc2ncccc2o1)Nc1ccc(Cl)cc1F | ? | nt | nt | nt | i | nt
COc1ccc(Nc2nc(NC(C)(C)C)nc(N3CCOCC3)n2)c(OC)c1 | ? | i | i | ? | 21µM | i
CN1CC=C2C(C#N)=C(N)C(C#N)(C#N)[C@H](c3cccs3)[C@H]2C1 | 15µM | i | i | i | ? | i
COC(=O)c1cc(-c2c(C)oc3cc(OC(C)C)ccc3c2=O)c(C)o1 | 14.6µM | i | ? | i | 14.6µM | i
Cc1ncc2c(c1CNS(=O)(=O)N(C)C)CCN(C(=O)c1[nH]c3ccc(Cl)cc3c1C)C2 | ? | nt | nt | nt | i[9.04 µM] | nt
O=C(Cc1coc2cc3c(cc12)CCC3)NCC1(N2CCCCC2)CCCCC1 | ? | i | i | i | ? | -82
CC(C)C[C@H]1CN([C@@H](CC(C)C)CN2CCCC2CN2C(=S)NC[C@@H]2Cc2ccc(O)cc2)C(=S)N1CC1CCCCC1 (some centres not stated) | ? | nt | ? | i | ? | i
COc1ccc(N=Nc2cc(OC)c(N)cc2OC)cc1 | ? | nt | i | i | i | i
CC(=O)Nc1ccc(NC(=O)CSc2ccc3nnc(-c4cccnc4)n3n2)cc1 | i | i | i | i | i | i
Cc1ccc(CNC(=O)C(C)n2ccc3cc(S(=O)(=O)N4CCCC4)ccc32)cc1 (configuration not stated) | 0.46µM | nt | nt | nt | ? | nt
CCn1c(NCc2ccccc2NS(=O)(=O)c2ccc(C)cc2)nc2ccccc21 | 18.4µM | i | ? | ? | 16.4µM | i
CCC(C)(C)C(=O)O[C@@H]1C[C@@H](C)C=C2C=C[C@H](C)[C@H](CC[C@@H]3C[C@@H](O)CC(=O)O3)[C@H]21 | 18.8µM | nt | nt | nt | 23.7µM | nt
Cc1cccc(S(=O)(=O)c2cn(Cc3ccc(F)cc3)c3cc(N4CCCCC4)c(F)cc3c2=O)c1 | i | nt | nt | nt | i | nt
SMILES | TDP1 cell noCPT | BCR signal inh | MCF10A rerep | SW480 rerep | DT40 TDP1 CPT | IL1B secr inh
CCOc1ccc(CCNC(=O)COC(=O)c2sccc2C)cc1OCC | 13µM | i | i | i | ? | i
Cc1cc2cc(CCNC(=O)c3cccs3)c(=O)[nH]c2cc1C | ? | ? | ? | i | ? | ?
CCCCn1c(N)c(N(C(=O)CSc2nncn2-c2ccccc2)C2CCCC2)c(=O)[nH]c1=O | i | nt | i | i | i | ?
COc1ccccc1-c1nnc(C2CCN(S(=O)(=O)c3ccccc3[N+](=O)[O-])CC2)o1 | i | ? | i | i | ? | i
COc1ccc(-c2cc(=Nc3c(C)n(C)n(-c4ccccc4)c3=O)c3ccccc3o2)cc1 | 20.6µM | ? | i | i | ? | i
Cc1ccnc(NS(=O)(=O)c2cc(-c3cc(C)no3)ccc2C)c1 | i | nt | nt | nt | i | nt
CN1CCN(Cc2nc3ccccc3c(=O)n2Cc2nc(-c3ccccc3F)cs2)CC1 | 10µM | i | i | i | 16µM | ?
COCCNC(=O)c1cn(C)c2ccc(S(=O)(=O)N3CCCCC3)cc2c1=O | ? | i | i | i | ? | i
O=S(=O)(NCCOC12CC3CC(CC(C3)C1)C2)c1cccc2nsnc12 | 15µM | i | i | i | 18µM | i
CCc1ccc(-c2nc3c(c(SCc4ccc(F)cc4)n2)Cc2c(CO)cnc(C)c2O3)cc1 | i | nt | nt | nt | i | nt
C=Cc1ccc(CSc2nc(-c3ccc(Cl)cc3)nc3c2Cc2c(CO)cnc(C)c2O3)cc1 | 23µM | nt | nt | nt | 8.2µM | nt
CN(Cc1ccccc1)C(=O)COC(=O)CCN1C(=O)C2CC=CCC2C1=O (configuration not stated) | i | i | i | i | i | i
COc1cc(C(=O)Nc2ccc3c(c2)N(C2CCCC2)C(=O)c2ccccc2S3)cc(OC)c1OC | ? | i | nt | nt | ? | nt
Cc1c(OCC(=O)NCCN2CCOCC2)ccc2c1oc(=O)c1ccccc12 | ? | ? | i | i | ? | i
CCOC(=O)Cc1c(C)nc2c(-c3ccc(OC)cc3)c(C)nn2c1C | 23.1µM | i | i | i | ? | i
Cc1ccccc1CNC(=O)C(=O)NCC(c1cccs1)S(=O)(=O)c1ccc(Cl)cc1 (configuration not stated) | 23µM | i | nt | nt | ? | nt
O=C(CN1N=C(c2ccc(Cl)cc2)CCC1=O)NCc1ccc(F)cc1 | ? | ? | nt | nt | i | nt
Cc1cc(C)c2c(-n3cccc3)c(C(=O)O)sc2n1 | i | ? | i | i | i | i
CCN(CC)C(=O)C1CCCN(c2ncnc3c2nc2n3CCCCC2)C1 (configuration not stated) | ? | nt | nt | nt | i | nt
CCCCOc1ccc(-c2nnc(-c3ccncc3)o2)cc1 | 20.6µM | i | i | i | ? | i
Cc1ccc(-c2ccnc(-n3ncc(C(=O)NC[C@@H]4CCCN5CCCC[C@H]45)c3C3CC3)n2)o1 | i | nt | nt | nt | i | nt
NC(=O)c1cccc(-c2ccnc3c2CC(C(=O)NCc2ccccc2)O3)c1 (configuration not stated) | 1.3µM | nt | nt | nt | 0.58µM | i
Cc1c(C(=O)NC(C)c2ccccc2)sc2ncnc(N(C)C3CCCCC3)c12 (configuration not stated) | ? | i | nt | nt | 6.51µM | nt
COc1cc2c(NC3CCN(C)CC3)nc(N3CCCN(C)CC3)nc2cc1OCCOCCN1CCCC1 | i | nt | nt | nt | i | nt
